The term inhibition denotes the relative decrease from the control value, in per cent.

In ChEMBL document CHEMBL1961873, “Compounds: GSK PKIS; Assays: Nanosyn kinase panel” (2012) one finds inhibition data, which are given here for 33 compounds.

Sequence of Tyrosine-protein kinase Fes/Fps (Homo sapiens) (P07332 whole entry): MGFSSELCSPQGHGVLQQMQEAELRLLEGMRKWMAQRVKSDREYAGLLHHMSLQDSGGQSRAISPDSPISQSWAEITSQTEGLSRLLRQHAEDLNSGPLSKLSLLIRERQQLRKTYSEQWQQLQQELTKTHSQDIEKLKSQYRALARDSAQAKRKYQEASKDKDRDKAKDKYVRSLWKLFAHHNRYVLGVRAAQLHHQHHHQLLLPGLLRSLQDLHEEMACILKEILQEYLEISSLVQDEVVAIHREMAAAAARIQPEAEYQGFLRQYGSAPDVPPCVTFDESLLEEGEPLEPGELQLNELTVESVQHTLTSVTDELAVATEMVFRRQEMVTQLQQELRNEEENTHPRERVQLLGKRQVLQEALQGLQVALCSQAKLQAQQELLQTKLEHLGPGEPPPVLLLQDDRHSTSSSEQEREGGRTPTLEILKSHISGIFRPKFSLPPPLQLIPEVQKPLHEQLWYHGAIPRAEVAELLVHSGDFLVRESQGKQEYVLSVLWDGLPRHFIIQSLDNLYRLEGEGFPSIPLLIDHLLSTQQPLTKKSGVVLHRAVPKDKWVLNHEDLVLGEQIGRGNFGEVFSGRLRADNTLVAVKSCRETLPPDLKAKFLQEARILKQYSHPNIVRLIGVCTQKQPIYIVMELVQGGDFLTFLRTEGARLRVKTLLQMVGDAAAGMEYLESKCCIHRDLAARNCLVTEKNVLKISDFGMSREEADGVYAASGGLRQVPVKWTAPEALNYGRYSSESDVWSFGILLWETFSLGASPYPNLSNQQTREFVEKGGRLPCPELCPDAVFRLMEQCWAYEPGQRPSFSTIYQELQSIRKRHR

One experiment addresses Tyrosine-protein kinase Fes/Fps (Homo sapiens) (UniProt P07332). The note with it: at 0.1 µM.
Regarding `COc1cc2c(cc1Nc1nc(N3CCc4ccccc43)c3cc[nH]c3n1)N(C(=O)CN(C)C)CC2`, the inhibition stood at 39.9%.

As to `CCN1CCC(CC(=O)Nc2n[nH]c3nc(-c4cccs4)c(Br)cc23)CC1`, the inhibition is -3.39%.

With `NCc1ccc(-c2nc(-c3ccc(Cl)c(O)c3)c(-c3ccncc3)[nH]2)cc1`, the inhibition was 0.2%.

With `COC(=O)Nc1nc2cc(Oc3ccc(NC(=O)Nc4cccc(C(=O)O)c4)cc3)ccc2[nH]1`, the inhibition was -0.49%.

For the compound `O=C(Nc1n[nH]c2nc(-c3ccco3)c(Br)cc12)C1CC1`, the inhibition was found to be 2.91%.

On to `CCn1c(-c2nonc2N)nc2cnc(Oc3cccc(NC(=O)c4ccc(OCCN5CCOCC5)cc4)c3)cc21`, for which the inhibition was determined as 2.8%.

On to `COc1cccc(-n2ncc3c(N/N=C/c4cccc(F)c4)ncnc32)c1`, for which the inhibition amounted to 1.31%.

As for `Nc1ncnc2occ(-c3ccc(NC(=O)Nc4cccc(C(F)(F)F)c4)cc3)c12`, the inhibition came to 3.8%.

Take `CCn1c(-c2nonc2N)nc2cncc(C(=O)N3CC[C@H](N)C3)c21`: the inhibition amounted to 2.6%.

Take `COc1cc2ncn(-c3cc(O[C@@H](C)c4ccccc4Cl)c(C(N)=O)s3)c2cc1OC`: the inhibition is 3.85%.

`CCCN1CCC(Oc2cc(Nc3nc(Nc4cccc(F)c4C(N)=O)c4cc[nH]c4n3)c(OC)cc2Cl)CC1`: the inhibition came out at 0.64%.

For `[O-][S+]1CCN(Cc2ccc(-c3ccc4ncnc(Nc5ccc(OCc6ccccc6)c(F)c5)c4c3)o2)CC1`, the inhibition was found to be 1.91%.

With `Cc1ccc(C(=O)NC2CCCCC2)cc1-c1ccc(C(=O)NCC2CC2)cc1`, the inhibition turned out to be 3.08%.

Consider `CNC(=O)c1cncc(/C=C/c2c(Cl)cccc2Cl)c1`, for which the inhibition is 2.89%.

For the compound `CN(C)c1cc2c(Nc3ccc4nc(Cc5ccccc5)[nH]c4c3)ncnc2cn1`, the inhibition turned out to be 3.37%.

Regarding `CCn1c(-c2nonc2N)nc2ccncc21`, the inhibition was 0.83%.

Take `Fc1cccc(COc2ccc(Nc3ncnc4sc(-c5cccs5)cc34)cc2Cl)c1`: the inhibition came out at 0.45%.

As to `Cc1ccc(NC(=O)c2ccnc(N3CCCC3)c2)cc1-c1ccc(C(=O)NCC2CC2)cc1`, the inhibition was found to be 5.28%.

For another experiment the target is unchanged. To be noted: at 1 µM.
In the case of `CS(=O)(=O)CCN(CC#N)Cc1ccc(-c2ccc3ncnc(Nc4ccc(OCc5cccc(F)c5)c(Cl)c4)c3c2)o1`, the inhibition turned out to be 0.27%.

Turning to `CC(=O)Nc1cccc(C#Cc2cncnc2Nc2ccc(OCc3cccc(F)c3)c(Cl)c2)n1`, the inhibition was -1.06%.

As to `COc1ccccc1Nc1ncc(-c2ccccc2)o1`, the inhibition stood at 3.85%.

`NS(=O)(=O)c1cccc(-c2ccc3c(NC(=O)C4CC4)n[nH]c3c2)c1`: the inhibition is -4%.

As for `Cc1nnc(-c2ccc(C)c(-c3ccc(C(=O)Nc4cccc(C#N)c4)cc3)c2)o1`, the inhibition came to 2.11%.

On to `COc1ccc(-c2nn3ncccc3c2-c2ccnc(Nc3ccc(Cl)c(C(F)(F)F)c3)n2)cc1`, for which the inhibition was determined as 1.82%.

Take `O=C1NC(=O)C(c2ccc(Cl)cc2)=C1Nc1ccc(Cl)c(C(=O)O)c1`: the inhibition was -3%.

Regarding `COC(=O)Nc1nc2cc(Oc3cccc(NC(=O)Nc4cc(C(F)(F)F)ccc4F)c3)ccc2[nH]1`, the inhibition turned out to be 0.56%.

In the case of `O=C1NC(=O)C(c2cccc(Cl)c2)=C1Nc1ccc(O)c(Cl)c1`, the inhibition came to 1.14%.

Take `CCCN1CCC=C(c2ccc(Nc3nc(Nc4ccccc4C(N)=O)c4cc[nH]c4n3)c(C)c2)C1`: the inhibition was 57.3%.

Take `Nc1nc(-c2ccc3c(c2)C(=Cc2cc(Br)c(O)c(Br)c2)C(=O)N3)cs1`: the inhibition was -3.65%.

Turning to `O=C1NC(=O)C(c2ccccc2Cl)=C1Nc1cccc(O)c1`, the inhibition came out at 2.5%.

For `CCc1cccc(NC(=O)Nc2ccc(Oc3ccc4nc(NC(=O)OC)[nH]c4c3)cc2)c1`, the inhibition is 0.62%.

Take `CC1=C(C(=O)Nc2ccc3[nH]ncc3c2)C(c2ccc3ccccc3c2)CC(=O)N1` (configuration not stated): the inhibition was 2.99%.

Take `CS(=O)(=O)Nc1ccc(N/C=C2\C(=O)Nc3ccccc32)cc1`: the inhibition was -1.95%.

As to `COc1cc2c(cc1Nc1nc(N3CCc4ccccc43)c3cc[nH]c3n1)N(C(=O)CN(C)C)CC2`, the inhibition was 62.3%.

As to `CCN1CCC(CC(=O)Nc2n[nH]c3nc(-c4cccs4)c(Br)cc23)CC1`, the inhibition is -4.54%.

On to `NCc1ccc(-c2nc(-c3ccc(Cl)c(O)c3)c(-c3ccncc3)[nH]2)cc1`, for which the inhibition was found to be 1.79%.

With `COC(=O)Nc1nc2cc(Oc3ccc(NC(=O)Nc4cccc(C(=O)O)c4)cc3)ccc2[nH]1`, the inhibition came to 0.5%.

As for `O=C(Nc1n[nH]c2nc(-c3ccco3)c(Br)cc12)C1CC1`, the inhibition is 3.27%.

Consider `CCn1c(-c2nonc2N)nc2cnc(Oc3cccc(NC(=O)c4ccc(OCCN5CCOCC5)cc4)c3)cc21`, for which the inhibition came to 2.83%.

In the case of `COc1cccc(-n2ncc3c(N/N=C/c4cccc(F)c4)ncnc32)c1`, the inhibition came out at 0.83%.

Regarding `Nc1ncnc2occ(-c3ccc(NC(=O)Nc4cccc(C(F)(F)F)c4)cc3)c12`, the inhibition was determined as 4.91%.

With `CCn1c(-c2nonc2N)nc2cncc(C(=O)N3CC[C@H](N)C3)c21`, the inhibition is 2.26%.
